# Measured values from PubChem BioAssay.
# Calls of active or inactive are those of the source.
# Columns and labels:
# [1] = target: Albumin (Bos taurus) (UniProt P02769); experiment: compounds binding labelled BSA control protein – biochemical, small-molecule microarray, Alexa647 label, 635/667 nm fluorescence, artefact control for SMM control protein annotation, profiling panel (AID 1118); conditions: BSA-A647 binding, fluorescence 635 nm, higher = more signal;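 also: score merges 667 nm emission intensity and signal-to-noise per printed compound spot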
# Sequence of Albumin (Bos taurus) (P02769 whole entry, looked up): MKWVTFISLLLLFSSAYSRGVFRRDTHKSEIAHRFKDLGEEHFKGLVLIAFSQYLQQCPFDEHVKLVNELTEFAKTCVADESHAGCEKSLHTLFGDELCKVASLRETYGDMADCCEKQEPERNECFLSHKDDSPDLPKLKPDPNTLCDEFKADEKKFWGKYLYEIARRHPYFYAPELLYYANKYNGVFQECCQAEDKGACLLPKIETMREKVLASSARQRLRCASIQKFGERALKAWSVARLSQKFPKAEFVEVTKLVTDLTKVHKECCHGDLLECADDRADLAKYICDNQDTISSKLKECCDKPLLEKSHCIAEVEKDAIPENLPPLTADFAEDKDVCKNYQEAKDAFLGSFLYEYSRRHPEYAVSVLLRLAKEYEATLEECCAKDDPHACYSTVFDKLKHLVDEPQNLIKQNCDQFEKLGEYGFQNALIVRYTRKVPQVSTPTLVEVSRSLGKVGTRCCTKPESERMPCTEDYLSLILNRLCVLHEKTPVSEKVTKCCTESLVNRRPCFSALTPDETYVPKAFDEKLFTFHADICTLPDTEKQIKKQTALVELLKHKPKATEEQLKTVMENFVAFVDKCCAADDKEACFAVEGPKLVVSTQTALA
# [2] = probe aXIP binding to arrayed compounds – biochemical, NeuroSMM set, 635/667 nm fluorescence, primary screen (AID 1119); conditions: small-molecule microarray, higher = more signal, called active from +8 up or from −8 down;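 also: probe is the protein aXip251-270 applied at 1 µg/mL to compound-printed slides; binding of probe to printed compounds measured as 667 nm fluorescence plus signal to noise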
# [3] = probe aNOTCH3 binding on compound microarray – biochemical, small-molecule microarray, 635/667 nm fluorescence, primary screen (AID 1120); conditions: higher = more signal;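 also: probe is a biotin-tagged antibody raised against NOTCH3 rather than NOTCH3 protein; score merges spot fluorescence near 667 nm with spot signal to noise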
# [4] = probe aNOTCH2 binding on compound microarray – biochemical, small-molecule microarray, 635/667 nm fluorescence, primary screen (AID 1121); conditions: higher = more signal;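 also: score merges feature fluorescence read at 667 nm with its signal to noise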
# [5] = target: Carbonic anhydrase 2 (Homo sapiens) (UniProt P00918); experiment: compounds binding carbonic anhydrase 2 – biochemical, small-molecule microarray, Alexa647-labelled CAII, profiling panel (AID 1122); conditions: CAII-A647 binding fluorescence, higher = more signal
# [6] = COS7 lysate on small-molecule microarray, probe aHis, 635 nm (AID 1123); conditions: COS7 cell lysate, fluorescence, higher = more signal;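 also: z-score combines 667nm fluorescence intensity with signal-to-noise per printed compound spot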
# [7] = probe aLAP1 signal on lysate-treated microarray – cell lysate, small-molecule microarray, COS7 lysate, primary screen (AID 1124); conditions: probe aLAP1, fluorescence, higher = more signal;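 also: lysate comes from COS7 cells expressing LAP1 and is applied at 0.3 µg/mL; score merges spot fluorescence near 667 nm with signal-to-noise over triplicate slides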
# [8] = test system: Sam68 (KHDRBS1); experiment: compounds binding KHDRBS1 protein – biochemical, small-molecule microarray, 635 nm fluorescence, primary screen (AID 1125); conditions: higher = more signal;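 also: score merges 667 nm channel intensity with signal to noise over triplicate slides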
# [9] = test system: Chordin-like protein 2 (CHRDL2); experiment: compounds binding chordin-like 2 – biochemical, small-molecule microarray, 635 nm fluorescence, primary screen (AID 1126); conditions: fluorescence 635 nm, higher = more signal;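 also: printed compound slides probed with Chrdl2 protein at 4 µg/mL for 1 h at 4 C; score merges 667 nm emission intensity with signal to noise over three replicate slides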
# [10] = target: Concanavalin-A (Canavalia ensiformis) (UniProt P02866); experiment: compounds binding concanavalin A lectin – biochemical, small-molecule microarray, Alexa647 label, 635 nm, artefact control for SMM control protein annotation, primary screen (AID 1127); conditions: ConA-A647 binding fluorescence, higher = more signal;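 also: z combines 667 nm emission intensity with signal-to-noise across three replicate slides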
# Sequence of Concanavalin-A (Canavalia ensiformis) (P02866 whole entry, looked up): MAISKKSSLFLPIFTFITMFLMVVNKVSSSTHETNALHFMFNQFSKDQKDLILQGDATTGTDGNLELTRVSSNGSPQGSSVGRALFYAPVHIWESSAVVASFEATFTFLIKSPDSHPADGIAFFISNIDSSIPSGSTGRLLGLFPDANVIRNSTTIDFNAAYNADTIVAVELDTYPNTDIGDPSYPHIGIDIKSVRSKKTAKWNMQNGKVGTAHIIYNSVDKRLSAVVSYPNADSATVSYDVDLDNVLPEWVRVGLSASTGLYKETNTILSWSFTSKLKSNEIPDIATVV
# [11] = compounds binding Alexa647 anti-His antibody – biochemical, small-molecule microarray, 635 nm fluorescence, artefact control for SMM control protein annotation, primary screen (AID 1128); conditions: higher = more signal;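 also: score merges feature fluorescence with signal-to-noise for each printed compound spot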
# [12] = test system: Human papillomavirus type 1a E7 protein (residues 1-88); experiment: HPV1a E7 small-molecule binders, primary screen, biochemical, small-molecule microarray, residues 1-88, 635 nm (AID 1129); conditions: small-molecule microarray binding, fluorescence 635 nm; higher = more signal
# [13] = target: Focal adhesion kinase 1 (Homo sapiens) (UniProt Q05397); experiment: PTK2 protein binding on printed compound slides – biochemical, small-molecule microarray, 635/667 nm fluorescence, BSA, DTT, primary screen (AID 1130); conditions: 635 nm fluorescence, higher = more signal;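 also: composite of spot emission at 667 nm and signal to noise over triplicate slides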
# Sequence of Focal adhesion kinase 1 (Homo sapiens) (Q05397 whole entry, looked up): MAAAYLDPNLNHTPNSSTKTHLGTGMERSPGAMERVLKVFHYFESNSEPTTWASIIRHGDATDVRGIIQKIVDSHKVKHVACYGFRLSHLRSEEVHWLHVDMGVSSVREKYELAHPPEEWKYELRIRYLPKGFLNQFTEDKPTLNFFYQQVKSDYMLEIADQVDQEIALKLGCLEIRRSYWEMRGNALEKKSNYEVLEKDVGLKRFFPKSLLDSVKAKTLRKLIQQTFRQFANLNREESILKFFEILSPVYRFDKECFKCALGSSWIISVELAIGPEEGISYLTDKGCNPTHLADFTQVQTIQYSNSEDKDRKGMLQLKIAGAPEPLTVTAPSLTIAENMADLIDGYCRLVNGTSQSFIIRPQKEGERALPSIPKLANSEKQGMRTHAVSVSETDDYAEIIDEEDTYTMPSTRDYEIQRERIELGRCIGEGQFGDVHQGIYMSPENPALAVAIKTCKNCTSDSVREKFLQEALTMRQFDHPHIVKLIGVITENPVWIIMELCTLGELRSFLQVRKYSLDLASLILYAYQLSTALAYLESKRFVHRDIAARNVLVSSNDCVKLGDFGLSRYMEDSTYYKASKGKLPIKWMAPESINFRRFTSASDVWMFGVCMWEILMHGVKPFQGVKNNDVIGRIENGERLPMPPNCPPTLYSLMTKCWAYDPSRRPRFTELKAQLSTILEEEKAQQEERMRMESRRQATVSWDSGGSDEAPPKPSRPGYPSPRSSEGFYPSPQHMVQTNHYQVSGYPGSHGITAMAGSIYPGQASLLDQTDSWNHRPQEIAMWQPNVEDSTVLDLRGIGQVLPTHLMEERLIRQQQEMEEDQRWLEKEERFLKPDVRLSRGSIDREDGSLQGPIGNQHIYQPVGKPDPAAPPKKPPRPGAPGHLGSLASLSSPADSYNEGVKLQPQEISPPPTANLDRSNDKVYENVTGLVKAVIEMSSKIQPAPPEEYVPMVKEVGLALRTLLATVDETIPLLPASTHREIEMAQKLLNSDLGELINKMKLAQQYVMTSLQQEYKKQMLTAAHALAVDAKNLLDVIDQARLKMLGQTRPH
# [14] = test system: Fibrinogen (Alexa647-labelled); experiment: Alexa647-fibrinogen binding to printed small molecules – biochemical, small-molecule microarray, 635/667 nm fluorescence, artefact control for SMM control-protein annotation, profiling panel (AID 1131); conditions: fibrinogen-A647 binding fluorescence, higher = more signal;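 also: z-score merges 667 nm fluorescence with per-spot signal-to-noise over triplicate slides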
# [15] = target: Follistatin (Homo sapiens) (UniProt P19883); experiment: FST protein binding to printed compounds – biochemical, small-molecule microarray, 635/667 nm fluorescence, primary screen (AID 1132); conditions: 635 nm fluorescence, higher = more signal
# Sequence of Follistatin (Homo sapiens) (P19883 whole entry, looked up): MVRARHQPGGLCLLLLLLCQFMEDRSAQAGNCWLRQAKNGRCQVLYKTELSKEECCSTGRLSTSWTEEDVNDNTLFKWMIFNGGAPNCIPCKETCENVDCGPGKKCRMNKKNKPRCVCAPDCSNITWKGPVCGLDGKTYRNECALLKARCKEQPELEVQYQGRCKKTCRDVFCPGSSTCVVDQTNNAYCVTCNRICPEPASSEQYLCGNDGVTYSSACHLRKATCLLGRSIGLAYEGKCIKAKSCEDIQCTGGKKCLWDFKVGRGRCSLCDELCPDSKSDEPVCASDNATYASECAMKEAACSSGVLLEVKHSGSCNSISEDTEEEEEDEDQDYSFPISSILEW
# [16] = target: Fibroblast growth factor 2 (Homo sapiens) (UniProt P09038); experiment: basic fibroblast growth factor binding to printed compounds – biochemical, small-molecule microarray, 635/667 nm fluorescence, primary screen (AID 1133); conditions: FGF2, fluorescence 635/667, higher = more signal
# Sequence of Fibroblast growth factor 2 (Homo sapiens) (P09038 whole entry, looked up): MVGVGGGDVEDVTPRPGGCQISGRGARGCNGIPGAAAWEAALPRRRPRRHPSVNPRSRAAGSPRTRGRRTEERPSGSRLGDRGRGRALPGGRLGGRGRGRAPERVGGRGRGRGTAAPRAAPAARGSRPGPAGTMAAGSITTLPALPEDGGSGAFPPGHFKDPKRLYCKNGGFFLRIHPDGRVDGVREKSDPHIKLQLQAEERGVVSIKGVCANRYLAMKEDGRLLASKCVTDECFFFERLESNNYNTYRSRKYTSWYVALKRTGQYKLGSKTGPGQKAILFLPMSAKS
# [17] = JC-1 mitochondrial potential readout, lung cancer cells – cell-based, A549, JC-1 fluorescence, basal, 24 h, 100 nL, profiling panel (AID 1138); conditions: higher = more signal;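 also: A549 lung adenocarcinoma cells under basal conditions with no added stimulus; test concentration not given here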
# [18] = test system: Lefty1; experiment: Lefty1 protein binding to printed compounds – biochemical, small-molecule microarray, 635/667 nm fluorescence, primary screen (AID 1139); conditions: fluorescence 635/667, higher = more signal
# [19] = test system: wheat germ agglutinin (Triticum aestivum), Alexa647-labelled; experiment: Alexa647-WGA lectin binding to printed small molecules – biochemical, small-molecule microarray, 635/667 nm fluorescence, artefact control for SMM control-protein annotation, profiling panel (AID 1140); conditions: WGA-A647 binding, 635 nm fluorescence, higher = more signal;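 also: score merges 667 nm feature emission with signal to noise over triplicate slides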
# [20] = target: Luciferin 4-monooxygenase (Photinus pyralis) (UniProt P08659); experiment: inhibition of purified Photinus pyralis luciferase – biochemical, luminescence, purified enzyme, 2006 set, primary screen (AID 1141); conditions: purified firefly luciferase, SteadyGlo luminescence, 30 min; higher = more signal, called active from +8 up or from −8 down;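 also: cell-free assay with purified firefly luciferase at 100 ng per well in PBS; test concentration not given here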
# Sequence of Luciferin 4-monooxygenase (Photinus pyralis) (P08659 whole entry, looked up): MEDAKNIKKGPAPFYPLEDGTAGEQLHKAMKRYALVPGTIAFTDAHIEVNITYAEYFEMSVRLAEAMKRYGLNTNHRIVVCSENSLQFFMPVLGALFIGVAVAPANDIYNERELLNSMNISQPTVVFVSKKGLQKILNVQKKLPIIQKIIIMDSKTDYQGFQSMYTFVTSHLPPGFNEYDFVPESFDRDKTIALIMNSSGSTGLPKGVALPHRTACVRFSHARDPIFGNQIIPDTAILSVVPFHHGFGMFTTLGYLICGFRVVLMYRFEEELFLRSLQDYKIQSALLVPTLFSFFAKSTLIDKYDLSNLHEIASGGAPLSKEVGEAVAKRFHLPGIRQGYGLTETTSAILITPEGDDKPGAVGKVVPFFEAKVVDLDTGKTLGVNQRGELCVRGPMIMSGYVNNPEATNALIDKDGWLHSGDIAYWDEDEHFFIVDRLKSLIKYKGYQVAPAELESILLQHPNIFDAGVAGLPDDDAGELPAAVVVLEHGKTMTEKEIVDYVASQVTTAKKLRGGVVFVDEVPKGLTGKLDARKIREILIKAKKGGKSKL
Compound,composite z-score [1],composite Z-score [2],composite z-score [3],composite z-score [4],composite z-score [5],composite z-score [6],composite z-score [7],composite z-score [8],composite z-score [9],composite z-score [10],composite z-score [11],composite z-score [12],composite z-score [13],composite z-score [14],composite z-score [15],composite z-score [16],z-score [17],composite z-score [18],composite z-score [19],z-score [20]
CC1CC/C=C\[C@H]2OC34C=CCN(c5ccc6ccccc6c5)C(=O)[C@H]3N(C(CO)C(C)C)C(=O)[C@@H]4C2C(=O)O1 (stereo not given in full),0.912,0.142 (inactive),-0.125,-0.125,0.786,1.07,0.407,0.0645,-0.315,0.0601,1.22,0.29,1.33,-1.01,0.136,-0.282,0.254,0.0964,1.08,-0.776 (inactive)
NC(=O)NCC#Cc1ccc2c(c1)[C@]1(C(=O)N2)[C@H](C(=O)Nc2nc3ccccc3s2)[C@H]2C(=O)O[C@H](c3ccccc3)[C@H](c3ccccc3)N2[C@@H]1c1ccc(O)cc1,-0.0229,0.157 (inactive),0.114,0.103,0.0856,-0.482,0.274,0.846,0.402,1.07,-0.198,0.52,0.286,0.629,1.28,0.651,-2.41,0.383,0.696,-1.76 (inactive)
CN(C)CCCN1C(=O)[C@@]2(c3ccc([N+](=O)[O-])cc3)CC(=O)N(CC34CC5CC(CC(C5)C3)C4)[C@@H]2c2ccc(CO)cc21,-0.348,-0.184 (inactive),-0.208,-0.0391,0.76,1.08,0.538,0.503,-0.304,0.412,1.98,-0.0813,-0.117,0.926,0.203,-0.112,1.72,0.13,0.354,-0.701 (inactive)
CO[C@H]1O[C@H](CO)[C@@H](OC(=O)Nc2ccc(C(F)(F)F)cc2)[C@H](OC(=O)Nc2ccc3c(c2)OCO3)[C@H]1OC(=O)Nc1ccc2c(c1)OCO2,0.72,1.42 (inactive),0.169,0.0062,0.767,2.67,0.59,1.3,-0.146,1.14,2.97,1.17,1.33,0.806,0.977,0.395,-1.16,0.871,1.07,-7.72 (inactive)
COC(=O)[C@H](Cc1ccccc1)N1CC(/C=C/C2CC2)=C[C@@H]1[C@@H](O)Cc1ccccc1,0.506,-0.325 (inactive),0.126,-0.166,0.171,0.992,1.66,1.34,0.779,1,0.303,1.14,0.28,0.971,0.958,0.418,0.33,1.26,0.982,-0.186 (inactive)
C[n+]1ccc(CCCO)cc1,-0.911,0.165 (inactive),0.182,-0.0211,0.321,2.53,1.6,0.0844,0.127,-0.0858,-0.278,-1.41,-0.526,-1.48,1.37,1.44,-0.195,1.36,-0.72,0.246 (inactive)
CCCN1C(=O)[C@]2(Cc3ccccc3)N=C(c3ccc(OCCCO)cc3)O[C@@H]2c2ccccc21,0.727,-0.659 (inactive),-0.0345,-0.142,0.537,1.86,0.335,1.28,0.777,1.14,1.9,1.22,0.0605,0.962,1.46,1.63,1.44,0.951,0.751,-4.12 (inactive)
Cc1ccc(S[C@]2(C(=O)NCCN3CCOCC3)CC(=O)N(Cc3ccccc3C(F)(F)F)[C@@H]2c2ccc(CO)cc2I)cc1,0.274,0.139 (inactive),-0.171,-0.131,0.371,0.702,0.23,0.397,-0.777,-0.278,0.771,-0.0269,0.167,-1.16,-0.562,-0.907,-0.695,-0.87,-0.194,0.622 (inactive)
CCCCC(=C=CC[C@@H](O)c1ccc(OCCO)cc1)C[C@@H](O)COCc1ccccc1,-0.28,-0.114 (inactive),-0.182,-0.145,0.868,0.173,-0.268,0.61,0.0396,-0.382,0.0164,-0.445,-0.0498,-1.01,1.31,0.567,1.72,0.973,0.614,-1.58 (inactive)
COc1ccccc1CN1C(=O)c2ccccc2[C@](Cc2ccccc2I)(C(=O)NC(C)C)[C@@H]1c1ccc(CO)cc1,0.894,0.338 (inactive),0.101,-0.123,0.131,2.39,0.226,1.3,0.286,1.16,1.94,1.24,0.629,0.983,1.14,0.506,1.86,0.773,1.16,1.35 (inactive)
